# BH1578 lux ind – induces V. cholerae light production without autoinducers. V. cholerae BH1578 lux reporter, luminescence, 6 h. activation, % at 18.7 µM. hit rate 0.16% among 350,000. AID 588436; in the data active = activation mostly above about 9.7%, no sharp cut-off; inconclusive = no clear call, values can overlap the other calls; inactive = mostly below about 3.7%
# BoNT-A LC inh2 – inhibitors of Botulinum neurotoxin A light chain protease. multiplex microsphere protease substrate cleavage, flow cytometry. hit rate 0.17% among 360,000. inhibition, % at 10 µM. AID 588499; also: plate controls were buffer without enzyme for full effect and enzyme alone for no effect
# Autofluor counter – counter-screen for toxin protease inhibitors: compound fluorescence. compound autofluorescence counterscreen, microsphere flow cytometry; hits give high values. fluorescence intensity (test concentration not listed). hit rate 3.1% among 360,000; in the data active = fluorescence intensity above about 16000; inconclusive = no clear call, values can overlap the other calls
# BoNT-F LC inh – BoNT F light chain protease inhibition; Multiplex microsphere protease cleavage assay, flow cytometry; hit rate 0.22% among 360,000; inhibition, % at 10 µM; in the data active = inhibition above about 35%, passing the limit was not always enough; inconclusive = no clear call, values can overlap the other calls; also: plate controls were buffer without enzyme for full effect and enzyme alone for no effect
# Anthrax LF prot – inhibitors of Bacillus anthracis lethal factor protease; inhibition, % at 10 µM; hit rate 0.12% among 360,000; multiplex microsphere protease cleavage assay, LF; also: plate controls were buffer without enzyme for full effect and enzyme alone for no effect
# Target sequence (P15917 whole entry, looked up): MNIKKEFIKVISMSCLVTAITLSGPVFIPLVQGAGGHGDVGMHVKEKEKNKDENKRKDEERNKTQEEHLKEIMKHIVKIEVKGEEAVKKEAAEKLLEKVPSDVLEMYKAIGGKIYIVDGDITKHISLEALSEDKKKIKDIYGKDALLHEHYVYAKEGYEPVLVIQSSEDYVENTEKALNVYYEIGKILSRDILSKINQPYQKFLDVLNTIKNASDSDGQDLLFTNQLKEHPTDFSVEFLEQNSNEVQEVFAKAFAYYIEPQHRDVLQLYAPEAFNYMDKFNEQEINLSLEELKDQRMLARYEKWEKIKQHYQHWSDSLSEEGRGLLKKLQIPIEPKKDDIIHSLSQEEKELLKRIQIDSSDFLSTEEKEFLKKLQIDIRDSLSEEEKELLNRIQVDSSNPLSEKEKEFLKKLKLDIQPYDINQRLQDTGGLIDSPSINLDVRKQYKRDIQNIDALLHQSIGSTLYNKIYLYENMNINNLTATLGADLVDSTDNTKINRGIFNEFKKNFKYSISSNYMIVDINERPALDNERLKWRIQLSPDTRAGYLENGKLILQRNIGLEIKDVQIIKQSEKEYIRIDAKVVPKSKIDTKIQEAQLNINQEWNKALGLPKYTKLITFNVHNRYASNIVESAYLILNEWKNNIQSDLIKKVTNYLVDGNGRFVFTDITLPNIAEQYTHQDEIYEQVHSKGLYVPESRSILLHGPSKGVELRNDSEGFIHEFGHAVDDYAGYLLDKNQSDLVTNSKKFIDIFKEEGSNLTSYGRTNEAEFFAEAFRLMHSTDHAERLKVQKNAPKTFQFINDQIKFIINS
# * hit, by the source's call; i = inactive; ? = inconclusive; . = not tested or not shown. Hits are enriched below; roughly 3.5% of the tested compounds scored in any of these assays. Rule as the data show it, unless noted: active = inhibition above about 30%; inconclusive = no clear call, values can overlap the other calls; inactive = below that.
SMILES,BH1578 lux ind,BoNT-A LC inh2,Autofluor counter,BoNT-F LC inh,Anthrax LF prot
CC(C)NC(=O)c1ccc2c(c1)N(Cc1ccccc1)C(=O)C(C)(C)O2,0.2,.,.,.,.
Cn1nc(-c2ccccc2)c(C(O)c2ccc(Cl)cc2)c1Cl (stereo unspecified),i,-1.0,24423*,-1.8,-1.1
CCN(Cc1ccccc1)C(=O)C1CCN(Cc2ccc(OC)c(OC)c2OC)CC1,i,?,22911*,-0.9,0.6
NC(CO)(CO)COCc1ccccc1,-0.2,-0.5,3901,-6.3,-3.9
CNc1cc(C(=O)Nc2cccc(OCc3ccccc3)c2)ncn1,0.7,0.3,3722,5.0,1.1
C[C@@H]1CN([C@@H](C)CO)C(=O)c2cc(-c3cccnc3)cnc2O[C@H]1CN(C)C(=O)c1cccc(F)c1,-0.6,-0.4,3585,-7.5,-1.0
COc1ccc(S(=O)(=O)NCCSCc2ccco2)cc1OC,i,0.2,4310,-16.4,0.1
CCCCOc1ccc(/C=C/C2=CC(C)(C)NC(=S)N2)cc1OCC,-0.3,-2.4,3405,-14.1,-1.7
CCOc1ccc(-n2c(COc3ccccc3)nnc2SCC(N)=O)cc1,1.6,0.3,4263,2.9,-2.6
Cc1cc(S(=O)(=O)NC(C)C)ccc1OCC(=O)N1CCN(Cc2ccc3c(c2)OCO3)CC1,i,0.9,6991,-5.6,-2.2
CS(=O)(=O)Nc1ccccc1C(=O)Nc1cc(Cl)cc(Cl)c1,-0.1,-1.5,20510*,-2.9,-1.7
CC(C)(C)OC(=O)C[C@H]1C/C=C\C[C@H](CC(=O)N[C@H](CO)Cc2ccccc2)C(=O)N[C@@H](Cc2ccccc2)COC1=O,-0.4,-0.5,3783,-1.0,3.2
COc1cc2nc(SCC(=O)NCc3ccco3)n(Cc3ccc(Cl)cc3)c(=O)c2cc1OC,-1.3,?,23649*,-2.2,-2.1
COc1ccc(OC)c(-c2cc(C(=O)Nc3c(C)n(C)n(-c4ccccc4)c3=O)no2)c1,i,-1.3,16603*,-4.2,-4.9
COc1cccc(CNC(=O)CN(C)S(=O)(=O)c2cccc3cccnc23)c1,-0.6,0.6,4497,-1.3,-9.6
CSCCC(NC(=O)COc1ccccc1)C(=O)N(C)Cc1cccc(F)c1 (stereo unspecified),i,-0.3,3506,-1.1,-2.6
O=C(Nc1c(F)cc(F)cc1Br)c1cc(-c2ccco2)on1,-0.3,-0.5,9903,-0.1,-5.3
CCOCCCn1c(=S)[nH]c2cc(C(=O)N3CCC(C(N)=O)CC3)ccc2c1=O,-0.3,1.9,?,2.0,-8.3
Cc1nc(N2CCN(c3ccccc3)CC2)nc2c1C(=O)CC(C)C2 (stereo unspecified),1.3,1.2,21996*,0.6,-1.6
CCOc1cccc2cc(C(=O)Nc3cc(C)on3)c(=O)oc12,i,?,24162*,-3.5,-1.6
COc1ccc(S(=O)(=O)N(C)CC(=O)N2CCC(C(N)=O)CC2)cc1Cl,i,?,21013*,-4.8,-0.4
Cc1cccc(NC(=O)CSc2nnc(Cn3nnc(-c4ccccc4)n3)n2-c2ccccc2)c1,i,-0.6,23099*,-1.3,-2.6
COc1ccc(CNCCNC(=O)c2cccs2)c(OC)c1OC,-0.3,0.1,4797,3.8,1.9
CCC1Oc2ccc(C)cc2N(CC(=O)NCCCN2CCCCC2CC)C1=O (stereo unspecified),-0.1,-4.2,24712*,-6.3,-3.6
CCOC(=O)CCCCC(=O)c1[nH]c(=O)[nH]c1CSc1nc(-c2ccccc2)c(C#N)c(=O)[nH]1,i,3.7,5259,15.2,-6.0
SMILES,BH1578 lux ind,BoNT-A LC inh2,Autofluor counter,BoNT-F LC inh,Anthrax LF prot
NC(=O)c1sc2nnc(-c3ccccc3)c(-c3ccccc3)c2c1N,i,-55.9,17320*,?,-44.0
CSC1=N/C(=C\c2ccccc2)C(=O)N1C,-0.2,2.8,21913*,3.3,-11.1
COCCCN(C(C)=O)c1nc(-c2ccccc2)cs1,i,?,21845*,-0.5,-1.6
COc1ccc(CCNC(=O)CN(Cc2ccc(Cl)cc2)S(C)(=O)=O)cc1OC,-0.4,1.0,4163,0.9,-14.7
Cc1ccc(CS(=O)(=O)CCC(=O)NCCN(C)Cc2ccccc2)cc1,-0.2,-0.1,23874*,-0.7,-1.0
CCOC(=O)c1c2c3c(cccc3n(C)c1=O)C(=O)c1ccccc1-2,0.8,26.2,2922,40.3*,-8.9
COC(=O)c1cccc(NC(=O)Cn2cnc3c2c(=O)n(C)c(=O)n3C)c1,i,-0.1,11314,11.2,-2.3
CCCCOC(=O)c1ccc(NC(=O)CSC2=Nc3ccccc3C3CC=NN23)cc1 (stereo unspecified),-3.0,-1.1,22279*,-4.5,-2.1
Cc1nn(CC(=O)NC2(C)CCS(=O)(=O)C2)c(C)c1S(=O)(=O)N(C)C (stereo unspecified),-4.0,.,.,.,.
CC1CC(=O)N(CC(=O)NCc2ccco2)c2ccccc2S1 (stereo unspecified),-0.2,-2.0,23847*,-2.9,-0.8
CCOC(=O)c1ccccc1NC(=O)CSc1nnc(Cc2cccn2C)n1-c1ccc(F)cc1,-0.2,0.8,23284*,-0.5,-5.8
Cc1ccc(NC(=O)CSc2nnc(-c3ccccn3)n2N)c(Br)c1,-0.4,0.0,3787,15.2,?
CCN1CCc2ccccc2C1,0.1,-1.1,5888,-13.6,-8.8
Nc1cc2c(cc1C(=O)c1ccccc1)OCCO2,i,0.6,3575,4.2,-1.2
CCN1CCN(S(=O)(=O)c2cc(OC)ccc2OC)CC1,-0.1,-0.5,24223*,-2.8,-0.9
O=C1CC(CCC(=O)NC2CC2)c2ccccc2N1 (stereo unspecified),0.5,0.7,20432*,1.8,0.0
COc1cc(CN2CCC(C(=O)N3CCC(C)CC3)CC2)cc(Br)c1O,i,-1.0,10990,6.5,3.6
CCOC(=O)CN1C(=O)C2(OCCCO2)c2ccccc21,i,-0.4,10049,2.1,-1.3
Cc1ccc(NC(=O)NCc2ccc3[nH]c(C)cc3c2)cc1,-0.1,28.9,2383,-101.7,-68.6
CC(=O)c1cccc(NC(=S)NC(=O)CC(C)(C)C)c1,-0.2,-3.7,25347*,-7.9,-0.9
CN(C)CCCNS(=O)(=O)c1cc(Cl)c(Cl)cc1Cl,-0.5,?,3786,?,5.0
COc1ccc(-n2nc3c(N4CCC(C(=O)NCc5ccccc5C)CC4)nnc(C)c3c2C)cc1,-0.3,3.0,8875,22.4,6.8
Cc1ccc(Cl)cc1NC(=S)N(CCN(C)C)C(C)c1ccccn1 (stereo unspecified),-0.4,0.3,4039,-1.9,-5.0
O=C(C/C=N/OCc1ccc(Cl)cc1Cl)c1ccc(Cl)cc1,-2.9,1.1,22103*,-2.4,-3.1
CC1=C(C(=O)OC(C)C)C(c2ccc(F)cc2)NC(=O)N1 (stereo unspecified),i,-0.1,16191*,-2.3,-0.1
CCC(=O)Nc1nnc(Cc2ccccc2)s1,-1.0,-0.5,9909,-4.4,-5.1
CC(C)c1ccc(NC(=O)Nc2nnc([C@@H]3C[C@H](O)[C@@H](CO)O3)s2)cc1,i,0.3,2972,-8.5,-2.4
c1ccc(-n2nnnc2-c2cccc3ccccc23)cc1,i,-0.4,2879,-7.0,-5.2
COCCCn1c(SCC(=O)NCc2ccco2)nc2sc3c(c2c1=O)CCC3,-0.2,1.8,19443*,4.4,-1.7
Nc1nnnn1/N=C/c1ccccc1OCc1ccc(Cl)cc1Cl,i,3.2,22215*,2.0,-0.4

# Compound activity (PubChem BioAssay)
